We go through seven molecules from PubChem BioAssay (NCI).

About 83,000 compounds went through this panel and 20% of them were active in at least one assay; those are over-represented in the sample as a whole.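 How to read the values: 0–100, growth inhibition (40 = 60% inhibited); 0, no net growth; -100 to 0, cell death (-40 = 40% of starting cells died; -100 = all dead).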 Activity calls are given as the source filed them. Rule for the calls: active = growth percent below 10; inactive = the rest.

For the assay, the system named is SK-MEL-2 melanoma. In words: NCI-60 one-dose screen, 48 h (100 = growth as untreated, 0 = no growth, -100 = all killed). To be noted: 10 µM unless noted.
As to `CCOC(=O)c1ccccc1NC1=C(Cl)C(=O)c2nc(C)ccc2C1=O`, the growth is 112% (inactive).

Take `Cc1ccc([C@H]2c3[nH]c4ccccc4c3C[C@H]3C(=O)N(CCCCCCC(=O)NO)CC(=O)N23)s1`: the growth is 84.9% (inactive).

Take `NC1CC2(CCN(c3cnc(C(=O)Nc4cc(F)cc5cccnc45)cn3)CC2)C1`: the growth is 101% (inactive). The figure for `O=C(CSc1nc2ccccc2c(=O)n1-c1ccc(Cl)cc1)N/N=C/c1ccc(Oc2ccc(Cl)cc2)cc1` is 54.3% (inactive); for `CCCCSC1=C(Cl)CN(c2ccc(Cl)cc2)C1=O` it is 103% (inactive). As for `CC(=O)/C(N=Nc1ccc2oc(=O)ccc2c1)=C(\C)O`, the figure is 0.338% (active); as for `CCOC(=O)c1c(NC(=O)c2ccc(C(F)(F)F)cc2)sc2c3c(ccc12)OCN(C)C3`, 72.8% (inactive).
